Results filed as inconclusive are left out. Active and inactive are the calls of the source. The calls were made as follows: active = hit-call score of the fitted dose curve at least 0.9, where 1 is the maximum; inconclusive = response in the unintended direction; inactive = score below 0.9.
read-out: organic anion transporter (SLCO1B1), SLCO1B1 (gene 10599); test: CLD_SLCO1B1_48hr: CellzDirect (CLD) Gene Expression Assay for organic anion transporter (SLCO1B1) at 48 hours (AID 2283707)
Method: CLD_48hr is a cell-based, multiplexed-readout assay that uses hepatocyte, a human liver primary cell, with measurements taken at 48 hours after chemical dosing in a 96-well plate.CLD_SLCO1B1_48hr is one of 16 assay component(s) measured or calculated from the CLD_48hr assay. It is designed to make measurements of mRNA induction, a form of inducible reporter, as detected with chemiluminescence signals by Quantitative Nuclease Protection Assay (qNPA) technology.Data from the assay component CLD_SLCO1B1_48hr was analyzed at the endpoint, CLD_SLCO1B1_48hr, in the positive analysis fitting direction relative to DMSO as the negative control and baseline of activity. Using a type of inducible reporter, gain-of-signal activity can be used to understand changes in the reporter gene as they relate to the gene SLCO1B1. Furthermore, this assay endpoint can be referred to as a primary readout. To generalize the intended target to other relatable targets, this assay endpoint is annotated to the transporter intended target family, where subfamily is organic anion transporter.
Human hepatocyte cultures were treated daily for two consecutive days with fresh dosing solutions containing appropriate concentrations of the 320 ToxCast chemicals (chemical identities were blinded to CellzDirect and other ToxCast collaborators), vehicle control (0.2% DMSO), and positive control inducers as summarized in Table 1. Due to the large number of treatment groups and chemicals examined, the ToxCast chemicals were divided into two groups (spanning two independent cultures of hepatocytes from separate donor preparations (Hu778: ToxCast plates 1 and 2; Hu776: ToxCast plates 3 and 4). Each preparation of human hepatocyte cultures was treated with respective vehicle control, medium only control, set of six positive controls/reference chemicals for the five hepatic receptor pathways, and a subset of eight of the ToxCast chemicals (indoxacarb, pyrithiobac-sodium, norflurazon, cyhalofop-butyl, methomyl, thiram, acetochlor, and propiconazole). These replicate data, coupled with internal replicates designed within the blinded ToxCast chemical library, provided additional data to evaluate interindividual differences between hepatocyte preparations and their potential impact on chemical profiles.Cell morphology and integrity were evaluated using phase-contrast microscopy as an indicator of hepatocyte cell health (Tyson & Green, 1987). Cultures for each treatment group (i.e., media, vehicle [0.2% DMSO], positive control inducers [multiple concentrations], and the ToxCast chemicals [multiple concentrations]) were observed and cell morphology was assessed relative to vehicle control cultures at each harvest time point (0, 6, 24, or 48 h). […] Images were evaluated at the conclusion of the study to assess changes in cell integrity and account for the effects of chemical exposure on uncharacteristic changes in concentration-dependent gene expression profiles. The results from these determinations of apparent cytotoxicity were annotated (yes/no) alongside the corresponding qNPA data for reference.At the conclusion of each treatment period, hepatocyte cultures (96-well) were washed with 1 volume of HBSS, lysed by addition of 25 ul ArrayPlate lysis buffer (HTG, Tucson, AZ), and 70 ul/well of Denaturation Oil, denatured by incubation at 95C for 10 min, and frozen at approximately -70C until analysis by nuclease protection assay (qNPA) (Roberts et al., 2007). For qNPA analysis, cell lysates were thawed at 50C for approximately 30 min, qNPA probes were added, and samples were incubated at 95C for 10 min to begin the detection process by denaturing the target RNA, dissociating the duplexes and secondary structure hybridization. At the conclusion of the hybridization period, S1 nuclease reagent was added to each sample to digest all nonprotected nucleotides at 50C for 60-90 min. […]

Structure (SMILES) | outcome
CCCCOC(=O)c1ccccc1C(=O)OCCCC | inactive
Oc1ccccc1-c1ccccc1 | inactive
CCNc1nc(Cl)nc(NC(C)C)n1 | inactive
COc1nc(NC(C)C)nc(NC(C)C)n1 | inactive
Fc1ccc(Oc2ccnc3cc(Cl)cc(Cl)c23)cc1 | inactive
CCCN(CCC)c1c([N+](=O)[O-])cc(S(N)(=O)=O)cc1[N+](=O)[O-] | inactive
COP(=S)(OC)Oc1nc(Cl)c(Cl)cc1Cl | inactive
COc1nc(C)nc(NC(=O)NS(=O)(=O)c2ccccc2Cl)n1 | inactive
COP(N)(=O)SC (stereo not drawn) | inactive
COC(=O)c1ccccc1C(=O)OC | inactive
CS/C(C)=N/OC(=O)N(C)SN(C)C(=O)O/N=C(\C)SC | inactive
COC(=O)N(OC)c1ccccc1COc1ccn(-c2ccc(Cl)cc2)n1 | inactive
CC(C)(C)c1ccc(CSc2cnn(C(C)(C)C)c(=O)c2Cl)cc1 | inactive
COc1cnc(OC)n2nc(NS(=O)(=O)c3c(OCC(F)F)cccc3C(F)(F)F)nc12 | inactive
COC(=O)C(C)Oc1ccc(Oc2ccc(Cl)cc2Cl)cc1 (stereo not drawn) | inactive
O=C(O)c1nc(Cl)ccc1Cl | inactive
CCNc1nc(Cl)nc(NCC)n1 | inactive
COc1nc(C)nc(NC(=O)NS(=O)(=O)c2ccccc2CCC(F)(F)F)n1 | inactive
